Assay results: PubChem BioAssay AID1159580 (chemical genetic matrix, 2015)
Out of some 5,500 compounds screened, about 2,000 (36%) were called active. Inconclusive results (about 18%) are left out. No stated cut-off is given here; in the data, active means normalized growth mostly below about 0.91 (no sharp cut-off); inconclusive means no clear call, values can overlap the other calls; inactive means mostly above about 0.92. The list shows a part of the results.

Experiment: chemical genetic growth profiling, strain panel (AID 1159580);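 further: tested at 20 µM; growth read once vehicle control cultures reached saturation at 30 °C; 1 = growth at the plate median or of vehicle wells; lower values mean less growth of the strain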
Details: S. cerevisiae deletion strains, growth OD

Measured: normalized growth

C=C(NC(=O)C(=C)NC(=O)c1csc(C2=NC3c4csc(n4)C4NC(=O)c5csc(n5)C(C(C)(O)C(C)O)NC(=O)C5CSC(=N5)C(=CC)NC(=O)C(C(C)O)NC(=O)c5csc(n5)C3(CC2)NC(=O)C(C)NC(=O)C(=C)NC(=O)C(C)NC(=O)C(C(C)CC)NC2C=Cc3c(C(C)O)cc(nc3C2O)C(=O)OC4C)n1)C(N)=O (stereo not given)
inactive: locus YAL021C, strain ccr4, active compounds read low 1.01 | locus YAL026C, strain drs2, active compounds read low 1.01 | locus YAL030W, strain snc1, active compounds read low 1.01 | locus YBL061C, strain skt5, active compounds read low 1 | locus YBR009C, strain hhf1, active compounds read low 1 | locus YBR023C, strain chs3, active compounds read low 1.01 | locus YBR171W, strain sec66, active compounds read low 1.02 | locus YBR231C, strain swc5, active compounds read low 1.01 | locus YBR279W, strain paf1, active compounds read low 0.986 | locus YCL011C, strain gbp2, active compounds read low 1 | locus YCL016C, strain dcc1, active compounds read low 1.02 | locus YCL061C, strain MRC1, active compounds read low 1.01 | locus YCL069W, strain vba3, active compounds read low 1.01 | locus YCR088W, strain abp1, active compounds read low 1.02 | locus YDL005C, strain med2, active compounds read low 0.993 | locus YDL040C, strain nat1, active compounds read low 0.993 | locus YDR001C, strain nth1, active compounds read low 1.01 | locus YDR069C, strain doa4, active compounds read low 1.01 | locus YDR137W, strain rgp1, active compounds read low 1.04 | locus YDR159W, strain sac3, active compounds read low 1 | locus YDR195W, strain ref2 1.01 | locus YDR297W, strain sur2, active compounds read low 1 | locus YDR334W, strain swr1, active compounds read low 1.02 | locus YDR335W, strain msn5, active compounds read low 0.991 | locus YDR392W, strain spt3, active compounds read low 1.01 | locus YEL003W, strain gim4, active compounds read low 1.01 | locus YEL037C, strain rad23, active compounds read low 1 | locus YEL061C, strain CIN8 (second series), active compounds read low 1.02 | locus YER015W, strain faa2, active compounds read low 0.993 | locus YER016W, strain bim1, active compounds read low 1 | locus YER111C, strain swi4, active compounds read low 1.03 | locus YER155C, strain BEM2 (second series), active compounds read low 1.06 | locus YFR010W, strain ubp6, active compounds read low 1.01 | locus YGL167C, strain pmr1, active compounds read low 1.01 | locus YGL173C, strain kem1, active compounds read low 1.01 | locus YGL227W, strain vid30, active compounds read low 0.989 | locus YGL240W, strain doc1, active compounds read low 1.01 | locus YGL253W, strain hxk2, active compounds read low 1.01 | locus YHR013C, strain ard1, active compounds read low 1.03 | locus YHR027C, strain rpn1, active compounds read low 1.01 | locus YHR030C, strain SLT2, active compounds read low 0.979 | locus YHR079C, strain IRE1, active compounds read low 0.99 | locus YHR142W, strain chs7, active compounds read low 1.03 | locus YJL092W, strain hpr5, active compounds read low 1.01 | locus YJL095W, strain BCK1 (second series), active compounds read low 1.01 | locus YJL095W, strain BCK1, active compounds read low 0.981 | locus YJL115W, strain asf1, active compounds read low 1.01 | locus YJL129C, strain trk1, active compounds read low 1 | locus YJL154C, strain vps35, active compounds read low 1.02 | locus YJL164C, strain tpk1, active compounds read low 1.01 | locus YJL166W, strain qcr8, active compounds read low 1.02 | locus YJL187C, strain SWE1, active compounds read low 1.01 | locus YJR066W, strain TOR1, active compounds read low 0.968 | locus YKL160W, strain elf1, active compounds read low 1.02 | locus YKR026C, strain gcn3, active compounds read low 0.997 | locus YKR091W, strain srl3, active compounds read low 0.984 | locus YLL001W, strain dnm1, active compounds read low 1.02 | locus YLL026W, active compounds read low 0.995 | locus YLL041C, strain sdh2, active compounds read low 1.01 | locus YLR027C, strain aat2, active compounds read low 0.999 | locus YLR113W, strain HOG1, active compounds read low 0.987 | locus YLR221C, strain rsa3, active compounds read low 0.994 | locus YLR258W, strain gsy2, active compounds read low 1.02 | locus YLR262C, strain YPT6 (second series), active compounds read low 1.04 | locus YLR320W, strain mms22, active compounds read low 1.02 | locus YLR342W, strain FKS1, active compounds read low 1.02 | locus YLR357W, strain rsc2, active compounds read low 0.969 | locus YLR370C, strain arc18, active compounds read low 1 | locus YLR384C, strain iki3, active compounds read low 1.01 | locus YML120C, strain ndi1, active compounds read low 1 | locus YMR058W, strain fet3, active compounds read low 1 | locus YMR125W, strain sto1, active compounds read low 1.01 | locus YMR129W, active compounds read low 0.999 | locus YMR205C, strain PFK2, active compounds read low 1.01 | locus YMR231W, strain pep5, active compounds read low 0.983 | locus YNL071W, strain lat1, active compounds read low 1.01 | locus YNL183C, strain NPR1, active compounds read low 0.971 | locus YNL209W, strain ssb2, active compounds read low 1 | locus YNL248C, strain rpa49, active compounds read low 0.994 | locus YNL322C, strain KRE1 (second series), active compounds read low 1.02 | locus YNR049C, strain mso1, active compounds read low 1.01 | locus YOR001W, strain rrp6, active compounds read low 1.02 | locus YOR070C, strain gyp1, active compounds read low 1.01 | locus YOR080W, strain dia2, active compounds read low 1.02 | locus YOR083W, strain WHI5, active compounds read low 1.01 | locus YOR106W, strain vam3, active compounds read low 1.03 | locus YOR231W, strain MKK1, active compounds read low 0.981 | locus YOR265W, strain rbl2, active compounds read low 1.02 | locus YOR270C, strain vph1, active compounds read low 1 | locus YOR290C, strain snf2, active compounds read low 1.01 | locus YPL051W, strain arl3, active compounds read low 1.01 | locus YPL078C, strain atp4, active compounds read low 1.01 | locus YPL106C, strain sse1, active compounds read low 0.982 | locus YPL240C, strain hsp82, active compounds read low 0.997 | locus YPL256C, strain CLN2, active compounds read low 0.979
